For test [1], the target named is Death-associated protein kinase 1 (Homo sapiens) (UniProt P53355). To be noted: at 1 µM.
Test [2] deals with T1, Serine/threonine-protein kinase DCLK2 (Homo sapiens) (UniProt Q8N568).
T1 sequence (whole entry): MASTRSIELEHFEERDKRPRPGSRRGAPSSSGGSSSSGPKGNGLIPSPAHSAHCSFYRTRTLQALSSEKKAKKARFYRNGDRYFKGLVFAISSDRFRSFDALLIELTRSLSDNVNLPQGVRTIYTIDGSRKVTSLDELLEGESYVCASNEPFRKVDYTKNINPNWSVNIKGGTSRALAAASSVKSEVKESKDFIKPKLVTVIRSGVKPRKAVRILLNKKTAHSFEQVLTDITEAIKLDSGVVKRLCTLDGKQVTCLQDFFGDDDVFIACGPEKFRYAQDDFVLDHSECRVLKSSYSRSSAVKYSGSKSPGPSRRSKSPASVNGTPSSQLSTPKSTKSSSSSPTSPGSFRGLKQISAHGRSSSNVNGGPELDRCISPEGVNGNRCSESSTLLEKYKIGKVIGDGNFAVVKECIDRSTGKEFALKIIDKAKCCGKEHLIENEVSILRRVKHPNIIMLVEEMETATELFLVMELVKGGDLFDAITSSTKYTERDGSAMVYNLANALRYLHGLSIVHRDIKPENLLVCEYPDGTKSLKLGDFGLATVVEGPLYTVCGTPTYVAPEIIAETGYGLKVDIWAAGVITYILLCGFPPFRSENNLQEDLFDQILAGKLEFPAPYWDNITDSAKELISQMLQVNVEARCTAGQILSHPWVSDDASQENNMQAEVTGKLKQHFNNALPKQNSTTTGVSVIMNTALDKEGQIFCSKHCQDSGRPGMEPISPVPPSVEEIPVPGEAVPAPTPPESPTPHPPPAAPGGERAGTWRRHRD
To be noted: at 0.1 µM.

For test [3], the target named is T1, Serine/threonine-protein kinase DCLK2 (Homo sapiens). The note with it: at 1 µM.
The target of test [4] is MAP kinase-activated protein kinase 2 (Homo sapiens) (UniProt P49137). The note with it: at 0.1 µM.
Test [5] has the same target. To be noted: at 1 µM.
In test [6] the target is MAP kinase-activated protein kinase 3 (Homo sapiens) (UniProt Q16644). The note with it: at 0.1 µM.
For test [7] the target is unchanged. To be noted: at 1 µM.
Test [8] addresses Serine/threonine-protein kinase MARK1 (Homo sapiens) (UniProt Q9P0L2). The note with it: at 0.1 µM.
The target is the same in test [9]. To be noted: at 1 µM.
Test [10] deals with MAP/microtubule affinity-regulating kinase 3 (Homo sapiens) (UniProt P27448). To be noted: at 0.1 µM.
The target is the same in test [11]. To be noted: at 1 µM.
For test [12], the target named is T2, MAP/microtubule affinity-regulating kinase 4 (Homo sapiens) (UniProt Q96L34).
T2 sequence (whole entry): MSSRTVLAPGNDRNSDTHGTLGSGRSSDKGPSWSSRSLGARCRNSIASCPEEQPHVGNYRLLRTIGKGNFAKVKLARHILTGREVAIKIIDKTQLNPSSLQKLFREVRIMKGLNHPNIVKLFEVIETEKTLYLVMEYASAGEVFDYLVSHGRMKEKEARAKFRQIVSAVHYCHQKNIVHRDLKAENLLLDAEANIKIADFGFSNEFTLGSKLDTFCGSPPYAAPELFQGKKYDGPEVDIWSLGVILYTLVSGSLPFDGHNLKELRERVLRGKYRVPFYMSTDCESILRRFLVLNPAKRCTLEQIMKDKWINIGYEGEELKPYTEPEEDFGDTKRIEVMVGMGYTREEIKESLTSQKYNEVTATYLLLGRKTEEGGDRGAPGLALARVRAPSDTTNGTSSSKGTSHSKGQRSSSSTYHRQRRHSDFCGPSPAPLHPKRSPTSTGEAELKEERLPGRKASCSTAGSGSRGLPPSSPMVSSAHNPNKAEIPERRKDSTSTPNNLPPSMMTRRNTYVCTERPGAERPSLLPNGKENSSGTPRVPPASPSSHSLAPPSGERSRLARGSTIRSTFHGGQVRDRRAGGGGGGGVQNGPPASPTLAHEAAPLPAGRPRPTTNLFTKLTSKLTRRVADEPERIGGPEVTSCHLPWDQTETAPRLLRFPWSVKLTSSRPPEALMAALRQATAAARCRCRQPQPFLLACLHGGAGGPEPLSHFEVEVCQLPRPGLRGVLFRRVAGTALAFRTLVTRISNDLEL
To be noted: at 0.1 µM.

Test [13] addresses T2, MAP/microtubule affinity-regulating kinase 4 (Homo sapiens). The note with it: at 1 µM.
The target of test [14] is Maternal embryonic leucine zipper kinase (Homo sapiens) (UniProt Q14680). The note with it: at 0.1 µM.
For test [15] the target is unchanged. To be noted: at 1 µM.
Test [16] has as its target MAP kinase-interacting serine/threonine-protein kinase 1 (Homo sapiens) (UniProt Q9BUB5). To be noted: at 0.1 µM.
The target is the same in test [17]. To be noted: at 1 µM.
For test [18], the target named is MAP kinase-interacting serine/threonine-protein kinase 2 (Homo sapiens) (UniProt Q9HBH9). The note with it: at 0.1 µM.
Test [19] has the same target. The note with it: at 1 µM.
For test [20], the target named is Serine/threonine-protein kinase MARK2 (Homo sapiens) (UniProt Q7KZI7). The note with it: at 0.1 µM.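 Note: mean percent inhibition of PAR-1Balpha kinase activity, reported from the GSK PKIS screen.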
Chain of Serine/threonine-protein kinase MARK2 (Homo sapiens) (Q7KZI7 whole entry): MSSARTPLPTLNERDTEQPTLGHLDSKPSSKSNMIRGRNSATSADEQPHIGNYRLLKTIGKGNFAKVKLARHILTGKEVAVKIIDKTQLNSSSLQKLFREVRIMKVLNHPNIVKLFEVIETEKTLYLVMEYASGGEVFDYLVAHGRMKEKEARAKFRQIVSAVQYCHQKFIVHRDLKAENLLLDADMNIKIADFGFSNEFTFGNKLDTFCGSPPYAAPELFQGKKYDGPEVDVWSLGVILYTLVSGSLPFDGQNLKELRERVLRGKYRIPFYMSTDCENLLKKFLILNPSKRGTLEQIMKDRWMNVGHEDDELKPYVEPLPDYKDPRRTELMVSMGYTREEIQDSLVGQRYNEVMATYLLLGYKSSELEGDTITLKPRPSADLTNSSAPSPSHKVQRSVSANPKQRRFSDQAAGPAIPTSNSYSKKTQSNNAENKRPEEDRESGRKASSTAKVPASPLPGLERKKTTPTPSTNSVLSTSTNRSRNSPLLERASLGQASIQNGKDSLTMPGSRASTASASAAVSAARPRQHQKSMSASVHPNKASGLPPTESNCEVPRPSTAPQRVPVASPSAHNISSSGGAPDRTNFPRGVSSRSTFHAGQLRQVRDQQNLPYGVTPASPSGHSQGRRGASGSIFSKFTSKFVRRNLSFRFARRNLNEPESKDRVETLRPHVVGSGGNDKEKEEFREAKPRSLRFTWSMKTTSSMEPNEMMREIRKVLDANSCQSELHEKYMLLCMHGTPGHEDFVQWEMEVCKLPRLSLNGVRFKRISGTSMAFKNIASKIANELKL

Chain of MAP kinase-activated protein kinase 2 (Homo sapiens) (P49137 whole entry, looked up): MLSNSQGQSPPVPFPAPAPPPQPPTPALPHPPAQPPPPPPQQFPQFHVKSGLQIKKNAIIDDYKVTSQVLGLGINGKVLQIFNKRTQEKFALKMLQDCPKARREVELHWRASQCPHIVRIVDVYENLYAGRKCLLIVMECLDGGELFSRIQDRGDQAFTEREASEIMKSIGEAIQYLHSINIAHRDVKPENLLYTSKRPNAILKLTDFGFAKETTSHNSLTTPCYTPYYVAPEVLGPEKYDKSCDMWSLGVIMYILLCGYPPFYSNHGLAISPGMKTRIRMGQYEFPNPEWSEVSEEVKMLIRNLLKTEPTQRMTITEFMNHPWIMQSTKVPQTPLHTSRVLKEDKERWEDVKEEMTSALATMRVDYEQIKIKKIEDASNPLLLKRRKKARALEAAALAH
Chain of MAP/microtubule affinity-regulating kinase 3 (Homo sapiens) (P27448 whole entry, looked up): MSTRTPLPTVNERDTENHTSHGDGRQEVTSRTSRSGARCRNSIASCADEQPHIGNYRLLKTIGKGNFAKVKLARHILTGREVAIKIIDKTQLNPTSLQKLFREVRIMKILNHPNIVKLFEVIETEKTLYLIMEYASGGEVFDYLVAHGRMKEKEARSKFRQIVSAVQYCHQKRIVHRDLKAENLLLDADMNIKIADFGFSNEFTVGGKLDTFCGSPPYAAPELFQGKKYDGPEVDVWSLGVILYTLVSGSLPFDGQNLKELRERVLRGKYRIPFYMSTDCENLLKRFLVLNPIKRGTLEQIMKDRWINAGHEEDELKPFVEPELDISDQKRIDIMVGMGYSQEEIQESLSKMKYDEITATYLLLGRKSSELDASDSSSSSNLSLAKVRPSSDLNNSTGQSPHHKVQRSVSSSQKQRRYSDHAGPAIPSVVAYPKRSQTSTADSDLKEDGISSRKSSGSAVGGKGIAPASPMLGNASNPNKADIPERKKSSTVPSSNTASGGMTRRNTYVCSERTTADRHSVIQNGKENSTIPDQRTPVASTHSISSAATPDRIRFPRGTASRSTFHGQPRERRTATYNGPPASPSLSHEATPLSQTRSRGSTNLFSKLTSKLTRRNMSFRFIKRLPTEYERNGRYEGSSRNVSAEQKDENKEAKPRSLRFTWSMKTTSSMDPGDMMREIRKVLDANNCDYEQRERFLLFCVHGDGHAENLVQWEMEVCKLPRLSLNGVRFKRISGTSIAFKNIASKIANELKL
Chain of MAP kinase-interacting serine/threonine-protein kinase 1 (Homo sapiens) (Q9BUB5 whole entry, looked up): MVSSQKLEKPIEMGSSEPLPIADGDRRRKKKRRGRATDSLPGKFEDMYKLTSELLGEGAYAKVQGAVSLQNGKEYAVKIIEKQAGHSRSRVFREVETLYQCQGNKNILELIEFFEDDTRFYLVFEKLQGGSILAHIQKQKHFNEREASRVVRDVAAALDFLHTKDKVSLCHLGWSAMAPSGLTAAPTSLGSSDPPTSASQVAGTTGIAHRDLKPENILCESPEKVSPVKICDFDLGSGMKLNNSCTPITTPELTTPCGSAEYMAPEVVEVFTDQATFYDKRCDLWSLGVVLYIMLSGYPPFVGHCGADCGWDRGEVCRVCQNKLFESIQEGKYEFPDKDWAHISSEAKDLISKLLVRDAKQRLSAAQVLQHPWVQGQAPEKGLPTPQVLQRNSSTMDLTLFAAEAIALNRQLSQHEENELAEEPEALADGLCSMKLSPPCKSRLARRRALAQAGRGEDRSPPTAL
Chain of Maternal embryonic leucine zipper kinase (Homo sapiens) (Q14680 whole entry, looked up): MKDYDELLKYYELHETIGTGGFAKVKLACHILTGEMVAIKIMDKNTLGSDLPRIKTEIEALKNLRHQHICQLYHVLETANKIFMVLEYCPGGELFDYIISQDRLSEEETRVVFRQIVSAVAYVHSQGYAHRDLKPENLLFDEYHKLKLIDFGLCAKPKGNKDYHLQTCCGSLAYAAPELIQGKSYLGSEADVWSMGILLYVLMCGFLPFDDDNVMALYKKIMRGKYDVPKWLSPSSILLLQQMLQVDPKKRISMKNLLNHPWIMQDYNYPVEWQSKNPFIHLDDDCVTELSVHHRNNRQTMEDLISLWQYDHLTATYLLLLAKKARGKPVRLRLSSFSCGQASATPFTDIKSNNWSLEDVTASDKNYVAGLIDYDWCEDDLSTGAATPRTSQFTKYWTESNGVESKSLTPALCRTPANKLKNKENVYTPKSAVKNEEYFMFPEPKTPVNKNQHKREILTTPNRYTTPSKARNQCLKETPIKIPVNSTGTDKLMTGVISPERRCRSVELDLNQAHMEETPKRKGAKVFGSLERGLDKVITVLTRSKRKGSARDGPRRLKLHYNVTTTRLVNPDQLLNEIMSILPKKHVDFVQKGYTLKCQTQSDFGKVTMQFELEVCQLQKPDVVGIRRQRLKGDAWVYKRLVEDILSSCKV
Chain of Serine/threonine-protein kinase MARK1 (Homo sapiens) (Q9P0L2 whole entry, looked up): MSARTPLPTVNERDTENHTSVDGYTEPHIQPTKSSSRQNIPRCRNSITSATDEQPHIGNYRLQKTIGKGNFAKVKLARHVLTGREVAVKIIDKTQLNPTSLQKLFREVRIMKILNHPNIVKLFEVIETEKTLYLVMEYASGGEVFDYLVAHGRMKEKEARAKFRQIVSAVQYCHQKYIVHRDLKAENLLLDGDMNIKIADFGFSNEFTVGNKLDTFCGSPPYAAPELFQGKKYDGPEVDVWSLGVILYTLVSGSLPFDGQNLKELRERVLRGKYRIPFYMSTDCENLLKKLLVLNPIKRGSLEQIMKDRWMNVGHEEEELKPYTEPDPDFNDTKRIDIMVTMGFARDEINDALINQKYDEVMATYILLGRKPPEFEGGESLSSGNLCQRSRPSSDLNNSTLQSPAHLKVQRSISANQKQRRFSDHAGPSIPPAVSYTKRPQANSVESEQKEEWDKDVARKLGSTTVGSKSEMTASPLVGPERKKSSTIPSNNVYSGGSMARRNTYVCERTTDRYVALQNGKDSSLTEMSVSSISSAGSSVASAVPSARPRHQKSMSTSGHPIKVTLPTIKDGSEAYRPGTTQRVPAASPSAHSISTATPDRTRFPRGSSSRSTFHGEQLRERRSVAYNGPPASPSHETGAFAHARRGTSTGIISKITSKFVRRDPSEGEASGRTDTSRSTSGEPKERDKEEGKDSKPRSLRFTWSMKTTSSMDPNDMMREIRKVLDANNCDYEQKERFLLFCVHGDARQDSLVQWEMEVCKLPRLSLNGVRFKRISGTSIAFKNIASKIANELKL
Chain of MAP kinase-interacting serine/threonine-protein kinase 2 (Homo sapiens) (Q9HBH9 whole entry, looked up): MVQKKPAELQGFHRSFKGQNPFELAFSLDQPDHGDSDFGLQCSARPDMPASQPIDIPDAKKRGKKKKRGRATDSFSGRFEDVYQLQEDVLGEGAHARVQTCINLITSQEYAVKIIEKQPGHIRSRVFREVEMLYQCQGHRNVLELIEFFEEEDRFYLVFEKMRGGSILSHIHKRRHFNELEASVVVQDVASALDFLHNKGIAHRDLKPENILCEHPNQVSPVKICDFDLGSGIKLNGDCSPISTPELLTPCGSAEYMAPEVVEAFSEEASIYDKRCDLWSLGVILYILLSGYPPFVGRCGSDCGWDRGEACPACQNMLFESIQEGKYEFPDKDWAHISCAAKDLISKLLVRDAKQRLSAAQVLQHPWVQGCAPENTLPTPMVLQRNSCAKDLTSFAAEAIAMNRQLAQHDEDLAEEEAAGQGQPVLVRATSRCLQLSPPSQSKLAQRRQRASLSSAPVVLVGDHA
Chain of MAP kinase-activated protein kinase 3 (Homo sapiens) (Q16644 whole entry, looked up): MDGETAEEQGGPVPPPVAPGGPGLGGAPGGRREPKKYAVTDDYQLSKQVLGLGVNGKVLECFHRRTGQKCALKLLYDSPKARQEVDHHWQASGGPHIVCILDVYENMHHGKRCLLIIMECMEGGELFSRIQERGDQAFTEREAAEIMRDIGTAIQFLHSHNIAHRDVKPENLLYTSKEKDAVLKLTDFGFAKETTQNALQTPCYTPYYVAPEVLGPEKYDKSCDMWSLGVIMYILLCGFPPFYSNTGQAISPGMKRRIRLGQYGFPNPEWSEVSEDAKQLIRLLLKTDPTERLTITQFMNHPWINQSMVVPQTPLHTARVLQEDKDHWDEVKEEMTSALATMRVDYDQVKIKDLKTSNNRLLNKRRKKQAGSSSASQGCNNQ

By inhibition is commonly meant the relative decrease from the control value, in per cent. As to `O=S(=O)(CCNCc1ccc(-c2ccc3ncnc(Nc4ccc(OCc5cccc(F)c5)c(Cl)c4)c3c2)o1)c1ccccc1`, the inhibition is 6.96% in test [1]; 1.44% in test [2]; 2.85% in test [3]; 2.31% in test [4]; 2.57% in test [5]; 7.71% in test [6]. Also, the inhibition stood at 7.76% in [7]; 3.69% in test [8]; 5.01% in test [9]; 3.94% in test [10]; 5.8% in [11]; 3.85% in test [12]. The inhibition in [13] is 2.5%; in test [14], 5.2%; in [15] it was 3.07%; in [16], 2.9%; in test [17], 5.96%; in test [18], 0.8%. Also, the figures for the inhibition in test [19] and in test [20] were 4.95% and 0.66%, respectively.
For `Nc1nc(-c2cccc(Cl)c2)c(-c2ccc3ncccc3n2)s1`, the inhibition in test [1] is 15.4%; in [2] it was 1.69%; in test [3], 1.16%; in test [4], 4.89%; in test [5], 6.05%; in test [6] it was 13.6%. The inhibition in test [7] came out at 23.9%; in [8], 5.51%; in test [9], 4.17%; in test [10], 2.28%; in [11] it was 6.68%; in test [12] it was 1.87%. Besides, the inhibition in [13] was -0.31%; in test [14], 4.19%; in [15], 11.3%; in test [16], 3.39%; in test [17], 9.69%; in test [18], 2.72%. Further, the inhibition in test [19] was 7.56%; in test [20], 1.01%.
For `NS(=O)(=O)c1ccc(N/N=C2\C(=O)Nc3ccc4ncccc4c32)cc1`, the inhibition in test [1] was 63%; in [2] it was -1.4%; in [3], 7.76%; in test [4], 0.89%; in test [5], 1.9%; in test [6], 2.79%. Moreover, the inhibition is 3.84% in test [7]; 12.8% in test [8]; 52.9% in test [9]; 8.25% in test [10]; 40.9% in test [11]; 11.4% in [12]. For the same compound, the inhibition was determined as 52% in [13]; 50.3% in test [14]; 93.4% in test [15]; 4% in test [16]; 19.4% in test [17]; 2.52% in test [18]. Further, the results for the inhibition in test [19] and in [20] were 20.4% and 5.97%, respectively.
Consider `CN(C)CCOc1ccc(-c2nc(-c3ccncc3)c(-c3ccc4c(c3)CC/C4=N\O)[nH]2)cc1`, for which the inhibition was found to be 5.09% in test [1]; 0.7% in test [2]; 1.55% in [3]; 1.68% in test [4]; 2.27% in [5]; 2.57% in [6]. In addition, the inhibition came to 4.19% in [7]; 2.54% in [8]; 3.97% in [9]; 2.63% in [10]; 4.44% in test [11]; 0.44% in [12]. Further, the inhibition in test [13] amounted to 2.12%; in [14] it was 1.61%; in test [15], 3.61%; in test [16] it was 1.3%; in [17], 7.41%; in [18], 1.42%. Moreover, the results for the inhibition in test [19] and in test [20] were 5.3% and 1.34%, respectively.
In the case of `Fc1ccc(-c2nn3ncccc3c2-c2ccnc(Nc3ccc4c(c3)OCCO4)n2)cc1`, the inhibition in test [1] is 2.12%; in test [2], 1.43%; in test [3] it was -0.42%; in test [4] it was 1.56%; in test [5], 1.39%; in test [6], 34.4%. For the same compound, the inhibition in test [7] was 37.8%; in test [8], 1.97%; in test [9] it was 3.47%; in [10], 4.24%; in test [11] it was -0.42%; in [12] it was 2.21%. The inhibition in test [13] is 2.65%; in test [14], 3.62%; in [15] it was 9.58%; in [16] it was 3.01%; in [17], 4.06%; in test [18] it was 0.58%. Besides, the inhibition in [19] was -0.01%; in [20], -1.3%.
On to `COc1ccc(-c2nn3ncccc3c2-c2ccnc(Nc3ccc4c(c3)OCCO4)n2)cc1`, for which the inhibition in test [1] was 2.06%; in [2], -1.54%; in [3], -0.74%; in test [4], 0.19%; in [5], 0.03%; in test [6], 30.9%. Also, the inhibition in test [7] turned out to be 37%; in [8], 0.34%; in test [9], 2.66%; in test [10] it was 3%; in test [11] it was 1.83%; in test [12] it was 1.34%. The inhibition in [13] is 0.93%; in test [14] it was -1.54%; in test [15] it was 2.58%; in test [16], 0.71%; in test [17] it was 0.14%; in test [18], -0.13%. Further, the inhibition in test [19] is 1.25%; in [20], -1.35%.
Regarding `c1ccc(COc2ccc(Nc3ncnc4ccc(-c5ccco5)cc34)cc2)cc1`, the inhibition is 0.73% in [1]; -0.98% in [2]; -0.08% in test [3]; 2.44% in test [4]; 0.12% in test [5]; 1.07% in test [6]. The inhibition in [7] was -0.28%; in test [8], 0.18%; in [9], 1.8%; in test [10], 0.1%; in test [11] it was 3.2%; in [12], 0.96%. The inhibition in test [13] is 1.77%; in test [14] it was 0.14%; in test [15], -3.64%; in [16] it was 1.35%; in test [17], 5.5%; in test [18], 2.49%. Also, the inhibition was 8.27% in test [19] and -1.72% in test [20].

The values are drawn from ChEMBL document CHEMBL1961873, “Compounds: GSK PKIS; Assays: Nanosyn kinase panel” (2012).
